PubChem BioAssay AID1159580 (chemical genetic matrix, 2015)
The whole screen tested about 5,500 compounds, of which about 2,000 (36%) were called active. Inconclusive results (about 18%) are left out. No stated cut-off is given here; in the data, active means normalized growth mostly below about 0.91 (no sharp cut-off); inconclusive means no clear call, values can overlap the other calls; inactive means mostly above about 0.92. This is one part of the list.

Assay: chemical genetic growth profiling, strain panel (AID 1159580);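 further: tested at 20 µM; growth read once vehicle control cultures reached saturation at 30 °C; 1 = growth at the plate median or of vehicle wells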
Conditions: growth OD

Measured: normalized growth

C=C(C)c1cc2cc(C(C)=O)c(O)cc2o1
active: S. cerevisiae deletion strains, locus YKL068W, stronger effect = lower value 0.934 | S. cerevisiae deletion strains, locus YKL085W, strain MDH1 (second series), stronger effect = lower value 0.918 | S. cerevisiae deletion strains, locus YKL085W, strain MDH1, stronger effect = lower value 0.918 | S. cerevisiae deletion strains, locus YLR113W, strain HOG1, stronger effect = lower value 0.834 | S. cerevisiae deletion strains, locus YLR262C, strain YPT6 (second series), stronger effect = lower value 0.834 | S. cerevisiae deletion strains, locus YLR371W, strain rom2, stronger effect = lower value 0.776 | S. cerevisiae deletion strains, locus YML016C, strain PPZ1, stronger effect = lower value 0.906 | S. cerevisiae deletion strains, locus YML124C, strain tub3, stronger effect = lower value 0.906 | S. cerevisiae deletion strains, locus YMR078C, strain ctf18, stronger effect = lower value 0.909 | S. cerevisiae deletion strains, locus YNL071W, strain lat1, stronger effect = lower value 0.861 | S. cerevisiae deletion strains, locus YNL298W, strain CLA4, stronger effect = lower value 0.909 | S. cerevisiae deletion strains, locus YNL307C, strain MCK1, stronger effect = lower value 0.895 | S. cerevisiae deletion strains, locus YOL147C, strain pex11, stronger effect = lower value 0.923 | S. cerevisiae deletion strains, locus YOR184W, strain ser1, stronger effect = lower value 0.845 | S. cerevisiae deletion strains, locus YOR316C, strain cot1, stronger effect = lower value 0.913 | S. cerevisiae deletion strains, locus YPL078C, strain atp4, stronger effect = lower value 0.877 | S. cerevisiae deletion strains, locus YPR141C, strain kar3, stronger effect = lower value 0.906 | S. cerevisiae deletion strains, strain wtn01, stronger effect = lower value 0.89
inactive: S. cerevisiae deletion strains, locus YJL187C, strain SWE1, stronger effect = lower value 0.994 | S. cerevisiae deletion strains, locus YJR066W, strain TOR1, stronger effect = lower value 0.886 | S. cerevisiae deletion strains, locus YKL009W, strain mrt4, stronger effect = lower value 0.939 | S. cerevisiae deletion strains, locus YKL160W, strain elf1, stronger effect = lower value 0.92 | S. cerevisiae deletion strains, locus YKL190W, strain CNB1, stronger effect = lower value 0.954 | S. cerevisiae deletion strains, locus YKR001C, strain vps1, stronger effect = lower value 0.932 | S. cerevisiae deletion strains, locus YKR026C, strain gcn3, stronger effect = lower value 0.966 | S. cerevisiae deletion strains, locus YKR091W, strain srl3, stronger effect = lower value 0.979 | S. cerevisiae deletion strains, locus YLL001W, strain dnm1, stronger effect = lower value 0.916 | S. cerevisiae deletion strains, locus YLL026W, stronger effect = lower value 0.977 | S. cerevisiae deletion strains, locus YLL041C, strain sdh2, stronger effect = lower value 0.97 | S. cerevisiae deletion strains, locus YLR027C, strain aat2, stronger effect = lower value 0.964 | S. cerevisiae deletion strains, locus YLR039C, strain RIC1, stronger effect = lower value 0.831 | S. cerevisiae deletion strains, locus YLR058C, strain SHM2, stronger effect = lower value 0.948 | S. cerevisiae deletion strains, locus YLR102C, strain apc9, stronger effect = lower value 0.931 | S. cerevisiae deletion strains, locus YLR221C, strain rsa3, stronger effect = lower value 0.975 | S. cerevisiae deletion strains, locus YLR258W, strain gsy2, stronger effect = lower value 0.932 | S. cerevisiae deletion strains, locus YLR268W, strain sec22, stronger effect = lower value 0.945 | S. cerevisiae deletion strains, locus YLR320W, strain mms22, stronger effect = lower value 0.908 | S. cerevisiae deletion strains, locus YLR342W, strain FKS1 (second series), stronger effect = lower value 0.894 | S. cerevisiae deletion strains, locus YLR342W, strain FKS1, stronger effect = lower value 0.978 | S. cerevisiae deletion strains, locus YLR357W, strain rsc2, stronger effect = lower value 1.01 | S. cerevisiae deletion strains, locus YLR370C, strain arc18, stronger effect = lower value 0.971 | S. cerevisiae deletion strains, locus YLR384C, strain iki3, stronger effect = lower value 0.977 | S. cerevisiae deletion strains, locus YLR418C, strain cdc73, stronger effect = lower value 0.861 | S. cerevisiae deletion strains, locus YML032C, strain rad52, stronger effect = lower value 0.942 | S. cerevisiae deletion strains, locus YML120C, strain ndi1, stronger effect = lower value 0.932 | S. cerevisiae deletion strains, locus YMR058W, strain fet3, stronger effect = lower value 0.954 | S. cerevisiae deletion strains, locus YMR125W, strain sto1, stronger effect = lower value 0.982 | S. cerevisiae deletion strains, locus YMR129W, stronger effect = lower value 0.966 | S. cerevisiae deletion strains, locus YMR205C, strain PFK2, stronger effect = lower value 0.906 | S. cerevisiae deletion strains, locus YMR223W, strain ubp8, stronger effect = lower value 0.967 | S. cerevisiae deletion strains, locus YMR231W, strain pep5, stronger effect = lower value 0.997 | S. cerevisiae deletion strains, locus YMR307W, strain GAS1, stronger effect = lower value 0.904 | S. cerevisiae deletion strains, locus YNL067W, strain RPL9B, stronger effect = lower value 0.986 | S. cerevisiae deletion strains, locus YNL128W, strain TEP1, stronger effect = lower value 0.928 | S. cerevisiae deletion strains, locus YNL183C, strain NPR1, stronger effect = lower value 0.889 | S. cerevisiae deletion strains, locus YNL209W, strain ssb2, stronger effect = lower value 0.967 | S. cerevisiae deletion strains, locus YNL233W, strain BNI4, stronger effect = lower value 0.952 | S. cerevisiae deletion strains, locus YNL248C, strain rpa49, stronger effect = lower value 0.956 | S. cerevisiae deletion strains, locus YNL250W, strain rad50, stronger effect = lower value 0.932 | S. cerevisiae deletion strains, locus YNL271C, strain bni1, stronger effect = lower value 0.957 | S. cerevisiae deletion strains, locus YNL322C, strain KRE1 (second series), stronger effect = lower value 0.979 | S. cerevisiae deletion strains, locus YNR049C, strain mso1, stronger effect = lower value 0.976 | S. cerevisiae deletion strains, locus YNR052C, strain pop2, stronger effect = lower value 0.97 | S. cerevisiae deletion strains, locus YOL006C, strain TOP1, stronger effect = lower value 0.714 | S. cerevisiae deletion strains, locus YOL012C, strain htz1 0.842 | S. cerevisiae deletion strains, locus YOR001W, strain rrp6, stronger effect = lower value 0.982 | S. cerevisiae deletion strains, locus YOR061W, strain CKA2, stronger effect = lower value 0.933 | S. cerevisiae deletion strains, locus YOR069W, strain VPS5, stronger effect = lower value 0.968 | S. cerevisiae deletion strains, locus YOR070C, strain gyp1, stronger effect = lower value 0.979 | S. cerevisiae deletion strains, locus YOR080W, strain dia2, stronger effect = lower value 0.984 | S. cerevisiae deletion strains, locus YOR083W, strain WHI5, stronger effect = lower value 0.929 | S. cerevisiae deletion strains, locus YOR106W, strain vam3, stronger effect = lower value 0.965 | S. cerevisiae deletion strains, locus YOR136W, strain idh2, stronger effect = lower value 0.943 | S. cerevisiae deletion strains, locus YOR144C, strain elg1, stronger effect = lower value 0.936 | S. cerevisiae deletion strains, locus YOR231W, strain MKK1, stronger effect = lower value 0.93 | S. cerevisiae deletion strains, locus YOR265W, strain rbl2, stronger effect = lower value 0.96 | S. cerevisiae deletion strains, locus YOR270C, strain vph1, stronger effect = lower value 0.88 | S. cerevisiae deletion strains, locus YOR290C, strain snf2, stronger effect = lower value 0.893 | S. cerevisiae deletion strains, locus YPL051W, strain arl3, stronger effect = lower value 0.917 | S. cerevisiae deletion strains, locus YPL106C, strain sse1, stronger effect = lower value 0.895 | S. cerevisiae deletion strains, locus YPL240C, strain hsp82, stronger effect = lower value 0.961 | S. cerevisiae deletion strains, locus YPL256C, strain CLN2, stronger effect = lower value 0.897 | S. cerevisiae deletion strains, locus YPR119W, strain clb2, stronger effect = lower value 0.942 | S. cerevisiae deletion strains, locus YPR163C, strain tif3, stronger effect = lower value 0.976 | S. cerevisiae deletion strains, locus YPR167C, strain met16, stronger effect = lower value 0.927 | S. cerevisiae strains, strain wild type, stronger effect = lower value 0.929
